# tim23-1 inh – growth inhibitors of tim23-1 mutant yeast, primary screen, luminescence, uHTS; S. cerevisiae tim23-1 growth, BacTiter-Glo luminescence, 24 h; inhibition, % at 20 µM; 1.3% of 330,000 active;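 active = growth inhibition of the mutant yeast at or above 50%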;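 also: temperature-sensitive mutant grown at 25 °C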
# tim10-1 inh – growth inhibitors of tim10-1 mutant yeast, primary screen, luminescence, uHTS | S. cerevisiae tim10-1 ts strain growth, BacTiter-Glo, 24 h | inhibition, % at 20 µM | 2.2% of 330,000 active | AID 463190, 2010;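 active = inhibition of at least 40%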;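 also: mutant grown at 25 °C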
# NALP3 yeast inh – NALP3 inflammasome inhibitors in reconstituted yeast, primary screen, luminescence, uHTS. AID 2825, 2010. inhibition, % at 10 µM. 0.39% of 330,000 active. Yeast reconstituted NLRP3/ASC/caspase-1, beta-gal luminescence, 24 h;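 active = inhibition of 50% or more; inactive = inhibition below 50%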
# TIM10 inh – growth inhibitors of isogenic TIM10 control yeast, primary screen, counter-screen for tim10-1 yeast inhibitor project, luminescence, uHTS; inhibition, % at 10 µM; 1.4% of 330,000 active; S. cerevisiae TIM10 strain growth, BacTiter-Glo luminescence, 24 h; AID 463195, 2010;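 active = inhibition of 40% or more at the single tested concentration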;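 also: wild-type TIM10 isogenic control strain grown at permissive 25 °C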
# PfHsp90 set2 – growth inhibition of PfHsp90-expressing yeast, primary screen, antimalarial PfHsp90 inhibitor project, S. cerevisiae, BacTiter-Glo luminescence, single point, set 2; BacTiter-Glo ATP, 48 h; yeast lacking PDR1 and PDR3 efflux regulators; inhibition, % at 9.4 µM; 0.32% of 310,000 active; AID 504621, 2011;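 active = every replicate shows inhibition above about 80%, whatever the replicate mean, limit read from the data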
# NALP1 yeast inh – NALP1 inflammasome inhibitors in reconstituted yeast, colorimetric, S. cerevisiae, triplicate retest | S. cerevisiae NALP1/ASC/caspase-1 growth, X-gal OD620, 72 h | AID 2071, 2009 | 0.61% of 280,000 active | inhibition, % at 10 µM; in the data active = inhibition mostly above about 24%, no sharp cut-off; inactive = mostly below about 32%
# tim10-1 confirm – growth inhibitors of tim10-1 mutant yeast, confirmation, single concentration, luminescence, S. cerevisiae; inhibition, % at 20 µM; 56% of 7,400 active; S. cerevisiae tim10-1 ts strain growth, BacTiter-Glo, 24 h; shares compounds with tim10-1 inh;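 active = inhibition of yeast growth at or above a set limit in either of two repeat tests at 20 µM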;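 also: tim10-1 mutant grown at permissive 25 °C to find synthetic lethal compounds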
# Hits are given with their value; i = inactive; nt = no result given. Sampled rows, rich in hits. Any-hit rate of the full collection: about 4.2%.
SMILES,tim23-1 inh,tim10-1 inh,NALP3 yeast inh,TIM10 inh,PfHsp90 set2,NALP1 yeast inh,tim10-1 confirm
O=C1C2CCCN2C(=O)N1CCCN1CCN(c2cccc(Br)c2)CC1 (centres undefined),i,i,i,i,i,i,nt
Cc1nc(CS(=O)(=O)c2ccc(Cl)cc2)cc(N2CCOCC2)n1,i,i,i,i,i,i,nt
CCSc1n[nH]c2nc3c(c(=O)n12)C1(CCCC1)Cc1ccccc1-3,i,i,i,i,i,i,nt
CCCc1cc(C(=O)Cc2ccc(C(=O)OCC)o2)c(O)cc1O,i,45.1,i,i,i,i,i
COc1ccccc1C(=O)Nc1ccccc1SC(=O)c1ccccc1OC,i,43,i,i,i,i,37
Cc1ccc(-n2c(C)cc(C(=O)Cn3nc(C(=O)O)c4ccccc4c3=O)c2C)cc1,i,42,i,i,i,i,i
O=C1/C(=C\c2ccc(O)cc2)SC(=S)N1/N=C/c1ccc(O)cc1,i,41,i,i,i,i,39
CC(C)(C)S(=O)N1Cc2cn(Cc3ccccc3)c(=O)cc2[C@@H]1CCO (some centres undefined),nt,nt,nt,nt,i,nt,nt
CCC(C)c1ccc(NC(=S)N2CCN(S(C)(=O)=O)CC2)cc1 (centres undefined),i,i,i,i,i,i,nt
CC(C)(C)C1CCC2(CC1)CC(=O)c1ccccc1O2 (centres undefined),i,i,i,i,i,i,nt
O=C1C(Cl)=C(NCCCO)C(=O)c2ccccc21,i,i,i,i,i,i,nt
CCOC(=O)Nc1ccc2nc(Sc3ccc(Cl)cc3)sc2c1,i,42.1,i,i,i,i,33.5
O=C1CCCN1CCC12CC3CC(CC(C3)C1)C2,i,41,i,i,nt,i,i
CC1CCN(C(=O)c2[nH]cnc2C(=O)N2CCN(c3ccccc3)CC2)CC1,i,i,i,i,i,nt,nt
CC(C)Cc1nc2oc3c(NCC4CCCO4)ncnc3c2c2c1CCC2 (centres undefined),i,45,i,i,i,i,i
O=C1OCCC1Sc1nc2ccccc2c(=O)n1-c1ccc(F)cc1 (centres undefined),i,i,i,i,i,i,nt
O=C(O)Cn1c(O)c(C2=c3ccccc3=NC2=O)sc1=O,i,i,i,i,i,i,nt
CCCCn1nc(NC(=O)c2cccs2)c2cc3ccccc3nc21,i,48,i,i,nt,i,39
O=c1c2c(nc3n1CCCCC3)sc1c(O)c(Br)ccc12,i,45,i,i,nt,i,i
CC(=O)c1c(C)[nH]c(C(=O)Nc2nc(-c3ccccc3)c(C)s2)c1C,i,43,i,i,i,i,i
O=C1C2C3C=CC(C3)C2C(=O)N1c1ccccc1 (centres undefined),i,i,i,i,nt,i,nt
COc1cnc(-c2ccccn2)nc1Sc1ccc(C)cc1,i,44,i,i,i,i,i
CCc1ccc(N2C(=O)CC(N3CCC(C(=O)OC)CC3)C2=O)cc1 (centres undefined),i,43,i,i,i,i,42
O=C(c1ccccc1)C(O)C(c1ccccc1)N1CCOCC1 (centres undefined),i,i,i,i,i,i,nt
O=C(COC(=O)c1ccc(O)cc1O)NC12CC3CC(CC(C3)C1)C2,i,i,i,i,i,nt,nt
SMILES,tim23-1 inh,tim10-1 inh,NALP3 yeast inh,TIM10 inh,PfHsp90 set2,NALP1 yeast inh,tim10-1 confirm
O=C(O)/C(=C\c1ccc(-c2ccccc2[N+](=O)[O-])o1)c1ccccc1,i,40,i,i,i,i,52
CC1=NN(c2ccccc2)C(=O)/C1=C\C=C1/N(C)c2ccccc2C1(C)C,i,42,i,i,i,i,i
N#C/C(=C\c1cn[nH]c1-c1ccc(Cl)cc1)C(=O)NCc1ccccc1,i,43.0,i,i,i,i,45.9
Cc1cccc(NC(=S)NC(=O)c2cccs2)n1,i,45,i,i,i,i,i
CCCOc1ccccc1OCC(=O)Nc1ccc(S(=O)(=O)N2CCCCC2)cc1,i,41,i,i,i,nt,32
C/C(CC(=O)Nc1ccc(C)c(Cl)c1)=N\NC(=O)c1ccco1,i,41,i,i,i,i,i
O=C(OCC(=O)N1CCN(C(=O)c2ccco2)CC1)c1cc(-c2ccc(F)cc2)nc2ccccc12,i,i,i,i,i,i,nt
O=c1c2ccccc2sc2ccc(C#CC3(O)CCCCC3)cc12,i,41,i,i,i,nt,35
Cc1[nH][nH]c(=O)c1C(c1c(C)[nH][nH]c1=O)c1cn(Cc2cccc3ccccc23)c2ccccc12,i,48.2,i,i,i,i,33.3
CCOC(=O)N1CCN(C(=O)c2ccc(NC(=O)c3ccc(C)cc3)cc2)CC1,i,43.6,i,i,i,nt,i
Cc1ccc(C(=O)Nc2nc(-c3ccccc3)c(-c3ccccc3)o2)cc1,i,40,i,i,i,i,i
Cc1noc(NS(=O)(=O)c2ccc(NC(=O)Nc3ccc(Cl)c(Cl)c3)cc2)c1C,i,46,i,i,i,i,38
COc1ccccc1NC(=O)NC1(C(=O)N2CCCCC2)CCCCC1,i,i,i,i,i,i,nt
Cc1ccc(-n2nc(C)c3onc(C)c3c2=O)cc1,i,i,i,i,i,i,nt
Cc1ccccc1-c1nc(CS(=O)(=O)CC(=O)NC2CC2)c(C)o1,i,i,i,i,i,i,nt
CN(Cc1cccc(Cl)c1Cl)C(=O)c1ccccc1SCC(=O)N1CCCC1,nt,nt,nt,nt,i,nt,nt
COc1ccc(C(=O)/C=C2/c3ccccc3CC(C)(C)N2C)cc1,i,47,i,i,nt,i,i
Cc1ccc(-c2nc3cc(C)ccc3o2)cc1,i,i,i,i,i,i,nt
CN1C(=O)C2(c3ccccc31)N(C)CC(c1ccccn1)C21SC(=S)N(Cc2ccco2)C1=O (centres undefined),i,47.3,i,i,i,i,i
Cc1ccc(CN2CCN(/N=C\C=C\c3ccccc3)CC2)cc1,i,i,i,i,i,i,nt
Cc1ccc(NC(=S)NCCSc2ccc(Cl)cc2)c(C)c1,i,i,i,i,i,i,nt

# Screens from PubChem.
